# Measurements published in the supplement of paper PMC12282887.
# ± gives the standard deviation of the averaged measurements.
# How the values were obtained:
# Assay in all cases: promoter activity interaction Z-score (Lux/OD deviation from empty-vector control); higher = stronger promoter induction by the compound
# [1] = test system: E. coli BW25113 acrABp lux reporter
# Summary of the method: (§1)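 E. coli BW25113, as wild type or one of three single-gene deletion strains, carried low-copy luxCDABE promoter reporters and grew in 40 µl LB Lennox in 384-well plates at 37°C, with OD600 and luminescence read every 30 min for 12 h. Each compound was run at four 1:2 dilutions in biological duplicates, integration spanned 0–8 h for wild type and 1–9 h for deletion strains, and wells under 10% of the median growth value were dropped. The score is the Z-transformed residual of growth-normalised luminescence fitted against a control.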
# [2] = test system: E. coli BW25113 marRABp lux reporter
# Summary of the method: as §1
# [3] = test system: E. coli BW25113 micFp lux reporter
# Summary of the method: as §1
# [4] = test system: E. coli BW25113 ompFp lux reporter
# Summary of the method: as §1
# [5] = test system: E. coli BW25113 robp lux reporter
# Summary of the method: as §1
# [6] = test system: E. coli BW25113 soxSp lux reporter
# Summary of the method: as §1
# [7] = test system: E. coli BW25113 tolCp lux reporter
# Summary of the method: as §1
# [8] = 0.011 µg/ml, genetic background: wild type
# [9] = 0.011 µg/ml, genetic background: ΔmarA
# [10] = 0.011 µg/ml, genetic background: Δrob
# [11] = 0.011 µg/ml, genetic background: ΔsoxS
# [12] = 0.023 µg/ml, genetic background: wild type
# [13] = 0.023 µg/ml, genetic background: ΔmarA
# [14] = 0.023 µg/ml, genetic background: Δrob
# [15] = 0.023 µg/ml, genetic background: ΔsoxS
# [16] = 0.046 µg/ml, genetic background: wild type
# [17] = 0.046 µg/ml, genetic background: ΔmarA
# [18] = 0.046 µg/ml, genetic background: Δrob
# [19] = 0.046 µg/ml, genetic background: ΔsoxS
# [20] = 0.091 µg/ml, genetic background: wild type
# [21] = 0.091 µg/ml, genetic background: ΔmarA
# [22] = 0.091 µg/ml, genetic background: Δrob
# [23] = 0.091 µg/ml, genetic background: ΔsoxS
smiles,measurement,setting,value
C[C@@H]1O[C@@H]1P(=O)(O)O [Fosfomycin],promoter activity interaction Z-score,[1]; [8],-0.0514 ± 0.17
same,promoter activity interaction Z-score,[1]; [9],0.0429 ± 0.25
same,promoter activity interaction Z-score,[1]; [10],0.201 ± 0.24
same,promoter activity interaction Z-score,[1]; [11],-0.0843 ± 0.31
same,promoter activity interaction Z-score,[1]; [12],0.134 ± 0.25
same,promoter activity interaction Z-score,[1]; [13],0.445 ± 0.43
same,promoter activity interaction Z-score,[1]; [14],0.174 ± 0.14
same,promoter activity interaction Z-score,[1]; [15],-0.242 ± 0.29
same,promoter activity interaction Z-score,[1]; [16],-0.142 ± 0.12
same,promoter activity interaction Z-score,[1]; [17],-0.284 ± 0.14
same,promoter activity interaction Z-score,[1]; [18],0.229 ± 0.37
same,promoter activity interaction Z-score,[1]; [19],0.118 ± 0.17
same,promoter activity interaction Z-score,[1]; [20],1.76 ± 0.8
same,promoter activity interaction Z-score,[1]; [21],2.58 ± 0.66
same,promoter activity interaction Z-score,[1]; [22],1.15 ± 0.18
same,promoter activity interaction Z-score,[1]; [23],0.198 ± 1.3
same,promoter activity interaction Z-score,[2]; [8],0.112 ± 0.27
same,promoter activity interaction Z-score,[2]; [9],0.0292 ± 0.18
same,promoter activity interaction Z-score,[2]; [10],-0.0327 ± 0.12
same,promoter activity interaction Z-score,[2]; [11],0.00491 ± 0.17
same,promoter activity interaction Z-score,[2]; [12],0.0365 ± 0.015
same,promoter activity interaction Z-score,[2]; [13],0.0557 ± 0.48
same,promoter activity interaction Z-score,[2]; [14],-0.0686 ± 0.17
same,promoter activity interaction Z-score,[2]; [15],-0.0756 ± 0.00091
same,promoter activity interaction Z-score,[2]; [16],-0.461 ± 0.53
same,promoter activity interaction Z-score,[2]; [17],-0.206 ± 0.0084
same,promoter activity interaction Z-score,[2]; [18],-0.0852 ± 0.1
same,promoter activity interaction Z-score,[2]; [19],0.136 ± 0.17
same,promoter activity interaction Z-score,[2]; [20],1.62 ± 0.061
same,promoter activity interaction Z-score,[2]; [21],1.31 ± 0.6
same,promoter activity interaction Z-score,[2]; [22],0.576 ± 0.054
same,promoter activity interaction Z-score,[2]; [23],1.75 ± 0.052
same,promoter activity interaction Z-score,[3]; [8],-0.227 ± 0.25
same,promoter activity interaction Z-score,[3]; [9],0.053 ± 0.061
same,promoter activity interaction Z-score,[3]; [10],-0.0521 ± 0.036
same,promoter activity interaction Z-score,[3]; [11],-0.3 ± 0.065
same,promoter activity interaction Z-score,[3]; [12],-0.0683 ± 0.18
same,promoter activity interaction Z-score,[3]; [13],0.0385 ± 0.078
same,promoter activity interaction Z-score,[3]; [14],-0.0229 ± 0.046
same,promoter activity interaction Z-score,[3]; [15],-0.31 ± 0.0043
same,promoter activity interaction Z-score,[3]; [16],-0.471 ± 0.25
same,promoter activity interaction Z-score,[3]; [17],-0.104 ± 0.084
same,promoter activity interaction Z-score,[3]; [18],-0.121 ± 0.023
same,promoter activity interaction Z-score,[3]; [19],0.017 ± 0.027
same,promoter activity interaction Z-score,[3]; [20],0.578 ± 0.33
same,promoter activity interaction Z-score,[3]; [21],-0.163 ± 0.034
same,promoter activity interaction Z-score,[3]; [22],-0.0601 ± 0.12
same,promoter activity interaction Z-score,[3]; [23],-0.264 ± 0.2
same,promoter activity interaction Z-score,[4]; [8],0.269 ± 0.034
same,promoter activity interaction Z-score,[4]; [9],0.352 ± 0.034
same,promoter activity interaction Z-score,[4]; [10],-0.181 ± 0.21
same,promoter activity interaction Z-score,[4]; [11],0.154 ± 0.62
same,promoter activity interaction Z-score,[4]; [12],0.162 ± 0.32
same,promoter activity interaction Z-score,[4]; [13],0.534 ± 0.28
same,promoter activity interaction Z-score,[4]; [14],0.297 ± 0.084
same,promoter activity interaction Z-score,[4]; [15],-0.146 ± 0.43
same,promoter activity interaction Z-score,[4]; [16],-0.707 ± 0.057
same,promoter activity interaction Z-score,[4]; [17],0.0141 ± 0.47
same,promoter activity interaction Z-score,[4]; [18],0.161 ± 0.65
same,promoter activity interaction Z-score,[4]; [19],0.414 ± 0.21
same,promoter activity interaction Z-score,[4]; [20],3.07 ± 0.41
same,promoter activity interaction Z-score,[4]; [21],3.8 ± 2.2
same,promoter activity interaction Z-score,[4]; [22],2.55 ± 1.5
same,promoter activity interaction Z-score,[4]; [23],2.08 ± 5
same,promoter activity interaction Z-score,[5]; [8],0.505 ± 0.043
same,promoter activity interaction Z-score,[5]; [9],0.245 ± 0.25
same,promoter activity interaction Z-score,[5]; [10],0.133 ± 0.36
same,promoter activity interaction Z-score,[5]; [11],0.554 ± 0.71
same,promoter activity interaction Z-score,[5]; [12],0.0622 ± 0.91
same,promoter activity interaction Z-score,[5]; [13],0.483 ± 0.81
same,promoter activity interaction Z-score,[5]; [14],0.389 ± 0.11
same,promoter activity interaction Z-score,[5]; [15],1.15 ± 1.3
same,promoter activity interaction Z-score,[5]; [16],-0.338 ± 0.75
same,promoter activity interaction Z-score,[5]; [17],-0.357 ± 0.2
same,promoter activity interaction Z-score,[5]; [18],0.416 ± 0.18
same,promoter activity interaction Z-score,[5]; [19],1.3 ± 1
same,promoter activity interaction Z-score,[5]; [20],-0.301 ± 0.048
same,promoter activity interaction Z-score,[5]; [21],0.127 ± 0.3
same,promoter activity interaction Z-score,[5]; [22],-0.752 ± 0.35
same,promoter activity interaction Z-score,[5]; [23],-0.158 ± 0.9
same,promoter activity interaction Z-score,[6]; [8],0.228 ± 0.36
same,promoter activity interaction Z-score,[6]; [9],0.2 ± 0.11
same,promoter activity interaction Z-score,[6]; [10],-0.0473 ± 0.12
same,promoter activity interaction Z-score,[6]; [11],0.164 ± 0.072
same,promoter activity interaction Z-score,[6]; [12],-0.175 ± 0.12
same,promoter activity interaction Z-score,[6]; [13],0.188 ± 0.14
same,promoter activity interaction Z-score,[6]; [14],-0.154 ± 0.05
same,promoter activity interaction Z-score,[6]; [15],0.0176 ± 0.14
same,promoter activity interaction Z-score,[6]; [16],-0.307 ± 0.09
same,promoter activity interaction Z-score,[6]; [17],0.119 ± 0.16
same,promoter activity interaction Z-score,[6]; [18],0.0235 ± 0.023
same,promoter activity interaction Z-score,[6]; [19],0.138 ± 0.19
same,promoter activity interaction Z-score,[6]; [20],-0.0128 ± 0.14
same,promoter activity interaction Z-score,[6]; [21],0.0924 ± 0.018
same,promoter activity interaction Z-score,[6]; [22],-0.135 ± 0.043
same,promoter activity interaction Z-score,[6]; [23],0.657 ± 0.49
same,promoter activity interaction Z-score,[7]; [8],-0.233 ± 0.12
same,promoter activity interaction Z-score,[7]; [9],-0.202 ± 0.12
same,promoter activity interaction Z-score,[7]; [10],-0.412 ± 0.27
same,promoter activity interaction Z-score,[7]; [11],-0.149 ± 0.38
same,promoter activity interaction Z-score,[7]; [12],-0.358 ± 0.5
same,promoter activity interaction Z-score,[7]; [13],0.891 ± 0.16
same,promoter activity interaction Z-score,[7]; [14],-0.173 ± 0.68
same,promoter activity interaction Z-score,[7]; [15],0.35 ± 0.7
same,promoter activity interaction Z-score,[7]; [16],-1.79 ± 0.32
same,promoter activity interaction Z-score,[7]; [17],-0.292 ± 0.4
same,promoter activity interaction Z-score,[7]; [18],-0.445 ± 0.36
same,promoter activity interaction Z-score,[7]; [19],0.22 ± 0.3
same,promoter activity interaction Z-score,[7]; [20],-0.204 ± 0.16
same,promoter activity interaction Z-score,[7]; [21],-0.347 ± 0.15
same,promoter activity interaction Z-score,[7]; [22],-0.366 ± 0.71
same,promoter activity interaction Z-score,[7]; [23],-0.266 ± 0.13
